# PubChem BioAssay (NCI)
# This is part of a sample that, as a whole, favours compounds with a hit. Of some 83,000 tested, about 20% had one in any assay.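 Cell lines were cultured in 96-well plates, exposed to a single compound concentration, and assessed for percent growth 48 hours later.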 A number with no mark means an inactive call. Activity calls are given as the source filed them. The calls were made as follows: active = growth percent below 10; inactive = the rest.
# What was measured:
# Assay in all cases: NCI-60 one-dose screen, 48 h (100 = growth as untreated, 0 = no growth, -100 = all killed)
# Details in all cases: 10 µM unless noted
# NCI-H23 lung = system: NCI-H23 lung
# NCI-H226 lung = system: NCI-H226 lung
# HOP-62 NSCLC = system: HOP-62 NSCLC
# NCI-H460 lung = system: NCI-H460 lung
# HOP-92 NSCLC = system: HOP-92 NSCLC
# NCI-H522 lung = system: NCI-H522 lung
# A549/ATCC NSCLC = system: A549/ATCC NSCLC
# 786-0 renal = system: 786-0 renal
# COLO 205 colon = system: COLO 205 colon
# DU-145 prostate = system: DU-145 prostate
# K-562 leukemia = system: K-562 leukemia
# MALME-3M melanoma = system: MALME-3M melanoma
# MDA-MB-231 breast = system: MDA-MB-231 breast
# RXF 393 renal = system: RXF 393 renal
# SF-268 CNS = system: SF-268 CNS
# SF-295 CNS = system: SF-295 CNS
# SF-539 CNS = system: SF-539 CNS
# UACC-257 melanoma = system: UACC-257 melanoma
# M14 melanoma = system: M14 melanoma
# NCI-H322M lung = system: NCI-H322M lung
SMILES,growth (NCI-H23 lung) [%],growth (NCI-H226 lung),growth (HOP-62 NSCLC) [%],growth (NCI-H460 lung),growth (HOP-92 NSCLC),growth (NCI-H522 lung),growth (A549/ATCC NSCLC) [%],growth (786-0 renal) [%],growth (COLO 205 colon),growth (DU-145 prostate) [%],growth (K-562 leukemia),growth (MALME-3M melanoma),growth (MDA-MB-231 breast),growth (RXF 393 renal) [%],growth (SF-268 CNS),growth (SF-295 CNS) [%],growth (SF-539 CNS),growth (UACC-257 melanoma) [%],growth (M14 melanoma),growth (NCI-H322M lung) [%]
COc1ccccc1NC(=O)N=Nc1c(O)[nH]c2ccccc12,89.8,86.5%,98.8,104%,80.3%,83.2%,95.7,90.4,85.2%,102,91.2%,95.8%,82.7%,100,99.1%,94.1,98.3%,89,95.1%,
Cc1ccc2c(c1)=C/C(=C\c1cc(-c3ccccc3)oc1O)C(=O)N=2,95.3,106%,101,113%,87.4%,97.4%,105,91.4,108%,104,91.7%,110%,116%,106,91.6%,93.1,101%,109,90.6%,
COc1ccc(/C=C/C(=O)c2cccc(OCCCCOc3cccc(C(=O)/C=C/c4ccc(OC)c(OC)c4)c3)c2)cc1OC,54.5,57.5%,72.8,80.5%,55.3%,64.4%,78,89.8,112%,83.3,50.7%,77.7%,87.7%,79.1,76.2%,47,87.7%,57.1,78.6%,
CN(/C(N)=N/N=C/c1c2ccccc2cc2ccccc12)C1CCCCC1,16.1,64.3%,75.8,43.6%,-5.84% (active),40.9%,43.4,49.5,,57.6,12.9%,39.8%,59.9%,48.1,72.4%,45.7,73.9%,64.3,37.7%,73.6
Nc1n[nH]c2ccc([C@H]3[C@@H]4C5CCC(C5)[C@@H]4c4c(ccc5[nH]ncc45)N3S(=O)(=O)C3CC3)cc12 (some centres not stated),16.3,-16.9% (active),41.1,5.9% (active),67.7%,7.23% (active),17.1,31.3,-0.398% (active),17.9,13.6%,61.4%,-9.16% (active),26.2,37.1%,12.6,-25.5% (active),63.8,7.92% (active),
O=C(COc1ccc(-c2nc3cc(Cl)c(Cl)cc3[nH]2)cc1)N=Nc1c(O)[nH]c2ccc(Cl)cc12,70.1,80.8%,89.9,46.4%,77.1%,97.9%,75.9,68.7,56.2%,74.6,5.55% (active),49.5%,76.8%,77.6,89.4%,74.8,84.2%,105,66.5%,
CCN(CC)CCn1c2ccc(OC)cc2c2sc3cc(OC)ccc3c(=O)c21,23.1,71.4%,38.1,9.41% (active),41.7%,48.1%,19.1,11.1,18.6%,44.9,4.61% (active),-27% (active),40.5%,12.7,38.5%,18.9,22.7%,41.3,-77.9% (active),
CCCCn1c(=O)[nH]c(N)c([C@@H]2c3c([nH]c(=O)n(CCCC)c3=O)Oc3ccc4ccccc4c32)c1=O,13,92%,73.6,15.4%,83.3%,59%,94.6,77.8,59.3%,47.5,76.3%,38.5%,55.4%,99.6,8.16% (active),89.1,95.8%,93,31.1%,
